± gives the standard deviation of the averaged measurements. Over roughly 33,000 sequences, “E-score (dimensionless, -0.5 to 0.5)” has its median near -0.049; the highest 2% begin near 0.37. This is one part of a sample in which the highest values are shown more often than they occur.

In this assay the test system is T1, PmTbr T-box DNA-binding domain (GST fusion).
T1 sequence: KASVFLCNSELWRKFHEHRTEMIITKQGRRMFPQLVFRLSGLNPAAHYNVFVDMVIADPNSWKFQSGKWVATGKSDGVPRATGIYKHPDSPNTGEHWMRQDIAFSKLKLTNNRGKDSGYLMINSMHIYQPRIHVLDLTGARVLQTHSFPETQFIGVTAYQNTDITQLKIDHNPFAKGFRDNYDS
Description: PBM E-score of 8-mer (E-score (dimensionless, -0.5 to 0.5)); Tbr is Tbrain of the sea star Patiria miniata (Pm) or the sea urchin Strongylocentrotus purpuratus (Sp); higher = stronger binding preference. As to conditions: the construct has about 5 more residues each side. In outline: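 Expression of GST-fused Tbr T-box DNA-binding domains, each holding the full T-box plus roughly five flanking residues, was carried out in BL21 E. coli at 20 °C, with purification by glutathione affinity chromatography. Universal Agilent arrays made double-stranded by primer extension were incubated with the protein at 200 nM in PBS (pH 7.5), then scanned and quantified. All ungapped 8-mers were scored from probe intensities, and each received an enrichment E-score from the Universal PBM Analysis Suite, averaged over duplicate arrays.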
For the sequence CAAGTGGG, the “PBM E-score of 8-mer” value was 0.211 ± 0.016.
With ACGCGCGG, the “PBM E-score of 8-mer” value was determined as 0.19 ± 0.031.
In the case of ACGAATGG, the “PBM E-score of 8-mer” value amounted to 0.0417 ± 0.027.
On to GGTACGAC, for which the “PBM E-score of 8-mer” value is -0.0493 ± 0.042.
As for AAGAGCGC, the “PBM E-score of 8-mer” value amounted to -0.188 ± 0.004.
The same measure for GGCGTGAC: 0.386 ± 0.017; for CTTTTAGC: 0.22 ± 0.074; for ACTAAACT: -0.221 ± 0.1.
In the case of ACACGTTA, the “PBM E-score of 8-mer” value is 0.3709 ± 0.0015.
Consider GTCCAATA, for which the “PBM E-score of 8-mer” value was -0.21 ± 0.0092.
With ATTGGAGG, the “PBM E-score of 8-mer” value turned out to be 0.0195 ± 0.049.
Regarding GAGCGCAC, the “PBM E-score of 8-mer” value is -0.0637 ± 0.099.
The same measure for AAAGTGTT: 0.429 ± 0.014.
GTGTCGAA: the “PBM E-score of 8-mer” value worked out at 0.38248 ± 9.9e-05.
Regarding ATGCAATA, the “PBM E-score of 8-mer” value stood at -0.341 ± 0.0082.
As to GCCCACTA, the “PBM E-score of 8-mer” value is -0.0431 ± 0.011.
As for GGGTGTAC, the “PBM E-score of 8-mer” value is -0.0259 ± 0.052.
As to AGTGTTCC, the “PBM E-score of 8-mer” value was 0.0364 ± 0.038.
With GGAGCATA, the “PBM E-score of 8-mer” value was -0.0893 ± 0.017.
As for TCCCCAGA, the “PBM E-score of 8-mer” value worked out at -0.207 ± 0.12.
For GACGTCTC, the “PBM E-score of 8-mer” value is -0.235 ± 0.013.
For the sequence GGTGTCGA, the “PBM E-score of 8-mer” value stood at 0.461 ± 0.0086.
CCTCACAA: the “PBM E-score of 8-mer” value is 0.155 ± 0.016.
On to GAATCATA, for which the “PBM E-score of 8-mer” value came out at 0.0757 ± 0.097.
As to AGTTGCGG, the “PBM E-score of 8-mer” value stood at 0.0771 ± 0.12.
With CTCAAGAA, the “PBM E-score of 8-mer” value stood at -0.0351 ± 0.062.
Next, GCGTTAAC: 0.275 ± 0.056; CTTCGCTC: 0.00268 ± 0.066.
Consider GAGGTGCC, for which the “PBM E-score of 8-mer” value was found to be 0.409 ± 0.03.
For the sequence GTAGCCCA, the “PBM E-score of 8-mer” value is -0.311 ± 0.012.
The same measure for ACCCTACG: 0.0529 ± 0.027.
As for CCTGTGAA, the “PBM E-score of 8-mer” value was 0.306 ± 0.0045.
Next, AGTATGCG: -0.0996 ± 0.096; ATTACACC: 0.349 ± 0.0023; CTAGCACA: 0.327 ± 0.024.
Turning to AGTCAATG, the “PBM E-score of 8-mer” value is -0.195 ± 0.041.
As for GTGTGTCA, the “PBM E-score of 8-mer” value turned out to be 0.348 ± 0.02.
For CAGTGTTA, the “PBM E-score of 8-mer” value is 0.322 ± 0.0036.
Take CGGTCAAC: the “PBM E-score of 8-mer” value was -0.0198 ± 0.048.
For the sequence ATACTTAA, the “PBM E-score of 8-mer” value was -0.187 ± 0.096.
In the case of TGTGCAAA, the “PBM E-score of 8-mer” value worked out at 0.197 ± 0.043.
As for GGTGACCA, the “PBM E-score of 8-mer” value came to 0.0575 ± 0.069.
Take ATTAGCAG: the “PBM E-score of 8-mer” value is 0.129 ± 0.045.
CACACAGG: the “PBM E-score of 8-mer” value came to 0.119 ± 0.044.
Next, AACCTTAA: -0.209 ± 0.044; GCAACAAC: 0.0808 ± 0.019.
With AGGTGGCG, the “PBM E-score of 8-mer” value came to 0.412 ± 0.023.
With CCCACCCA, the “PBM E-score of 8-mer” value was found to be 0.0945 ± 0.0051.
In the case of GGGCGTTA, the “PBM E-score of 8-mer” value is 0.276 ± 0.0092.
ATAGGTGC: the “PBM E-score of 8-mer” value was 0.414 ± 0.0057.
Take GACACCAA: the “PBM E-score of 8-mer” value was 0.345 ± 0.0047.
Turning to CTATGCAC, the “PBM E-score of 8-mer” value was -0.129 ± 0.042.
Turning to ACAACGCA, the “PBM E-score of 8-mer” value is 0.105 ± 0.03.
In the case of ACTTGCGG, the “PBM E-score of 8-mer” value is -0.0023 ± 0.035.
Take AGGCGCGG: the “PBM E-score of 8-mer” value was found to be 0.242 ± 0.019.
Regarding AGGTGCCC, the “PBM E-score of 8-mer” value was 0.0662 ± 0.046.
Consider GACGATCC, for which the “PBM E-score of 8-mer” value stood at -0.0686 ± 0.12.
Next, ATGTGTCC: 0.0956 ± 0.026; TCTATCCA: -0.354 ± 0.0079; CTATACCA: -0.205 ± 0.013.
In the case of AACACCCG, the “PBM E-score of 8-mer” value turned out to be 0.428 ± 0.0098.
Consider AGTGTCAA, for which the “PBM E-score of 8-mer” value was found to be 0.447 ± 0.0063.
Regarding CGGGCAGC, the “PBM E-score of 8-mer” value was -0.0554 ± 0.0018.
Turning to GTGTTAAC, the “PBM E-score of 8-mer” value was found to be 0.438 ± 0.017.
For CACACACA, the “PBM E-score of 8-mer” value amounted to 0.303 ± 0.0096.
The same measure for GACACGGC: 0.187 ± 0.038; for ACACCTGC: 0.461 ± 0.017; for CTCTTCTA: -0.215 ± 0.1.
GGGTCTGA: the “PBM E-score of 8-mer” value came to -0.157 ± 0.028.
For the sequence AACCTCAG, the “PBM E-score of 8-mer” value was -0.26 ± 0.042.
With GCTTGCGA, the “PBM E-score of 8-mer” value is 0.105 ± 0.024.
The same measure for CTCGCACA: 0.375 ± 0.0071; for CACAACAC: 0.387 ± 0.02.
On to ACACCCGG, for which the “PBM E-score of 8-mer” value was 0.3462 ± 0.00071.
Next, AATTCGCA: 0.339 ± 0.032.
As for GACCTTCA, the “PBM E-score of 8-mer” value came to -0.0991 ± 0.0084.
Turning to GGGTATTA, the “PBM E-score of 8-mer” value turned out to be -0.139 ± 0.091.
As to ACAGACAT, the “PBM E-score of 8-mer” value worked out at 0.0773 ± 0.016.
In the case of ATAGACTG, the “PBM E-score of 8-mer” value was -0.0183 ± 0.043.
Take GATAACCC: the “PBM E-score of 8-mer” value was 0.0272 ± 0.031.
In the case of GCACCTCC, the “PBM E-score of 8-mer” value turned out to be 0.4324 ± 0.002.
As for GATGTCAC, the “PBM E-score of 8-mer” value is 0.304 ± 0.0034.
Next, GATTCACA: 0.38 ± 0.041.
On to CATGTGTC, for which the “PBM E-score of 8-mer” value was 0.309 ± 0.03.
As for CAGTGACA, the “PBM E-score of 8-mer” value was 0.338 ± 0.0041.
Next, AAGCGAAT: -0.167 ± 0.0081.
On to GTGTTATA, for which the “PBM E-score of 8-mer” value stood at 0.426 ± 0.013.

Values taken from the supplement of paper PMC4166925.
